The values below come from PubChem BioAssay (NCATS).

Inconclusive results are not listed. A number with no mark means an inactive call. Calls come from the whole dose curve; as a rule, active = well fitted curve in the direction sought with a large enough effect; inconclusive = small, poorly fitted or top-dose-only effect, or effect the other way, or another doubt; inactive = no such curve, though single readings can be large or run the other way. Bridge positions count the residues as written; N and C are the ends. Square brackets hold non-standard residues; d marks the D form. Side chains are listed from the residue outwards. Peptide text beside a SMILES is read from it. * marks the point of attachment. Phg(4-OMe) = COc1ccc([C@H](N)C(=O)O)cc1; d(aIle) = CC[C@H](C)[C@@H](N)C(=O)O; d(aThr) = C[C@@H](O)[C@@H](N)C(=O)O; NMeF = CN[C@@H](Cc1ccccc1)C(=O)O; Isobutyryl = CC(C)C(=O)*

The nature of this test: Cytotoxicity qHTS for assessment of Hepg2 cells membrane integrity screened against the NCATS CANVASS Library (AID 1347387). Particulars: HepG2 LDH release (CytoTox-ONE) fluorescence, 5 h; series mostly up to 46.1 µM; cytotoxicity (LDH release): at the top concentration. The gist of the method:
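Fluorescence proportional to lysed-cell number, from LDH leaking out of HepG2 cells exposed 5 hr at 37C to 0.59 nM - 46 uM compound (11-point qHTS), is measured after 10 min with CytoTox-ONE.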
(In general: Quantitative high-throughput screening tests each substance at several concentrations.)
Consider `CC(C)=CCC[C@]12c3cc4c(cc3CC[C@@]1(C)[C@H](C)CC[C@@H]2O)[nH]c1ccccc14`, for which the “cytotoxicity (LDH release)” value is 1.29.

Consider `C/C=C/C1C=CC2CC(C)CC(C)C2C1C(=O)CC(=O)NC(CO)C/C=C/CCCCC` (stereo not drawn), for which the “cytotoxicity (LDH release)” value was -1.32. For `C=C1CC[C@@H](Br)C(C)(C)[C@]12CC=C(C)C(=O)C2` the value was 2. For `C=CC(CCCCC)C1C(=O)NC(=O)C1C(=O)C1C(/C=C/C)C=CC2CC(C(=O)O)CC(C)C21` (stereo not drawn) the value was 2.5; for `C=C[C@@]1(C)CC[C@@H]([C@H](C)C(=O)/C=C/C(C)(C)O)O1`, 0.848. As for `O=C1CC2OCC=C3CN4C5CC3C2[C@@H]2N1c1ccccc1[C@]52C[C@@H]4C1=C[C@H]2C3CC4N(CC[C@@]45c4ccccc4N(C1=O)[C@@H]25)C/C3=C/CO` (stereo partly drawn), the “cytotoxicity (LDH release)” value was 5.66. For `C=C1CC[C@@H](O[C@H]2C[C@@](O)([C@H](C)NC(=O)c3[nH]c(C)c(Cl)c3Cl)[C@H](O)[C@@H](C)O2)[C@@H]2C=C[C@H](C)C(/C(O)=C3/C(=O)[C@H](C(C)C)N([C@@H]4O[C@H](C)[C@H](OC(N)=O)[C@H](OC(C)=O)[C@@H]4OC)C3=O)[C@@H]12` (stereo partly drawn) the value was -2.9.

Consider `CC[C@H](C)[C@H]1NC(=O)[C@@H](NC(=O)C(C)C)[C@@H](C)OC(=O)[C@H](COC(=O)CNC(C)=O)NC(=O)[C@@H]([C@@H](C)O)NC(=O)[C@H](Cc2ccccc2)N(C)C(=O)[C@H](c2ccc(OC)cc2)NC1=O` (Isobutyryl-T[d(aIle)][Phg(4-OMe)][NMeF][d(aThr)]S([Gly-Ac]); ester 1-C), for which the “cytotoxicity (LDH release)” value was 1.54. For `C=C(C)CC[C@H](Cc1c(O)cc(O)c2c1O[C@H](c1ccc(O)cc1)CC2=O)C(=C)C` the value was -1.69; for `COc1c(O)cc2c(c1O)C(=O)c1c(coc1C)C2=O`, -2.02; for `C[C@]12CC[C@]3(C1)[C@H](CC2=O)C[C@@H](OC(=O)c1ccccc1)[C@H]1[C@](C)(C(=O)O)CCC[C@@]13C`, 3.69. For `Cc1occ2c1C(=O)c1c(cc(O)c(O)c1O)C2=O` the value was -1.01; for `COc1ccc2[nH]c3c(c2c1)CCN1C[C@H]2C[C@@H](OC(=O)c4cc(OC)c(OC)c(OC)c4)[C@H](OC)[C@@H](OC)[C@H]2C[C@H]31`, -0.433. For `C=C[C@](Cl)(CBr)CCC=C(C)C` the value was 1.94; for `CC(=O)O[C@H]1c2ccccc2-c2c3c(cc4c2[C@@H]1N(C(C)=O)CC4)OCO3`, -0.658. Turning to `C=CC(CCCCC)C1C(=O)NC(=O)C1C(=O)C1C2C(C)CC(C(=O)O)CC2CC1(O)C(=O)/C=C/C` (stereo not drawn), the “cytotoxicity (LDH release)” value is -1.36. As for `O[C@H]1c2ccccc2-c2c3c(cc4c2[C@@H]1NCC4)OCO3`, the “cytotoxicity (LDH release)” value was -1.72.

As to `C[C@]12CCC[C@](C)(C(=O)O)[C@@H]1CC[C@@]1(C)c3cocc3CC[C@H]21`, the “cytotoxicity (LDH release)” value was 1.74. For `COc1cc(C2OCC3C(c4ccc(O)c(OC)c4)OCC23)ccc1O` (stereo not drawn), the cytotoxicity (LDH release) is 0.144 [at 9.19 µM]. Regarding `COc1cc(O)c(C(=O)[C@@H]2[C@H](CC=C(C)C)C(C)=CC[C@H]2c2ccccc2)c(O)c1`, the “cytotoxicity (LDH release)” value is 3.95. For `C[n+]1cc2cc(C(N)=O)[nH]c3c(=N)c(Cl)c(N)c1c23` the value was -1.18; for `COc1cc2c(c(O)c1O)C(=O)c1c(coc1C)C2=O`, 2.21. For `CCC(=O)N[C@@H](C[C@H](C)C(Cl)(Cl)Cl)C(=O)N1C(=O)C=C(OC)[C@@H]1CC(C)C` the value was 0.571; for `O=c1cc(-c2ccc(O)c(O)c2)oc2cc(O[C@@H]3O[C@H](CO)[C@@H](O)[C@H](O)[C@H]3O)cc(O)c12`, -1.16; for `C/C1=C/[C@@H](C)[C@H](O)[C@@H](O)/C=C/CC/C=C/C(=O)O[C@@H]1[C@H](C)C(=O)CCCC1CC(=O)NC(=O)C1`, -1.02.

As to `CN1CC[C@]2(c3cccc4c3N[C@H]3N(C)CC[C@@]43[C@]34CCN(C)[C@H]3Nc3ccccc34)c3ccccc3N[C@H]12`, the “cytotoxicity (LDH release)” value is 2.99. For `CC[C@H]1[C@H](C)[C@H](c2cc(OC)c(OC)cc2OC)[C@@H](C)[C@H](c2cc(OC)c(OC)cc2OC)[C@@]12C=C(OC)C(=O)C=C2OC` the value was -3.65; for `CC(=O)Oc1cc2c(c(OC(C)=O)c1C1CCc3cc(Cl)c(Cl)n31)C(=O)n1c-2cc(Cl)c1Cl` (stereo not drawn), 0.741. For `COc1cc2c(cc1OC)[C@@H](c1ccc3c(c1)OCO3)C(C)C(C)C2=O` (stereo partly drawn) the value was 3.18; for `C/C=C(/C)c1c(Cl)c(O)c(C)c2c1Oc1c(Cl)c(O)c(Cl)c(C)c1C(=O)O2`, -1.66.

With `CC(C)C[C@@H]1c2c(O)c(C=O)c(O)c(C=O)c2O[C@]2(C)C=C[C@@H](C(C)C)C[C@H]12`, the “cytotoxicity (LDH release)” value was -2.63.

For the compound `C/C=C(/C)c1cc(O)c(C)c2c1Oc1cc(O)cc(C)c1C(=O)O2`, the “cytotoxicity (LDH release)” value was -0.998. For `CC(C)[C@]12CC[C@@]3(C)[C@H](C)CC[C@H](O)[C@@]3(CC1)c1cc3c(cc12)[nH]c1ccccc13` the value was 2.99; for `C[C@H]1C=C[C@H]2CCCC[C@@H]2[C@H]1C(=O)[C@H]1CC2=C(C(=O)O)CCN2C1=O`, -0.361.

On to `C/C=C(/C)c1c(Cl)c(OC)c(C)c2c1Oc1c(Cl)c(O)c(Cl)c(C)c1C(=O)O2`, for which the “cytotoxicity (LDH release)” value is 0.899. Consider `C/C(=C\CC[C@@H](C)[C@H]1CC[C@]2(C)C3=CCC4C(C)(C)[C@@H](O)C[C@@H](O)[C@]4(C)C3[C@H](O)C[C@@]12C)CO` (stereo partly drawn), for which the “cytotoxicity (LDH release)” value was -0.11. For `COC12OC1(C13OC1(OC)C(=O)c1cc4cc(C)oc(=O)c4c(O)c1C3O)C(O)c1c(cc3cc(C)oc(=O)c3c1O)C2=O` (stereo not drawn) the value was -0.72; for `CO[C@H]1[C@@H](OC(=O)/C(C)=C\[C@@H]2O[C@@H]2[C@H]2O[C@H]2C)[C@H](O)[C@H](OCC23C[C@@H]4[C@H](C)CC[C@H]4C4(C=O)CC2C=C(C(C)C)C34C(=O)O)O[C@@H]1C` (stereo partly drawn), -2.96.
